Measured values reported in PubChem BioAssay AID588397 (National Center for Advancing Translational Sciences (NCATS), 2011).
Where “and” joins values, the source holds several entries; their conditions need not be identical. Identical values can stand only once. The campaign covered roughly 1,300 compounds. About 1,000 (77%) were called active. Roughly 7% stayed inconclusive and do not appear here. Calls come from the whole dose curve; as a rule, active = well fitted inhibition curve with a large enough effect; inconclusive = small, poorly fitted or top-dose-only effect; inactive = no such curve, though single readings can be large or run the other way. So high a share suggests a set chosen from earlier hits. This is one part of the list.

Assay: qHTS of small molecules that selectively kill Giardia lamblia: Hit Validation.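 Note: viability measured as ATP content by luminescence so killing lowers signal; nearly all actives have a fitted effect of over 65% in size.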
Details: Giardia lamblia trophozoite viability, dose-response; series mostly up to 38.3 µM
Method in brief: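 Compounds were tested on trophozoites seeded at 100 cells/well and held 48 hrs at 37 deg C anaerobically. An ATP-based luminescent kit measured the remaining live cells.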
Potency is the fitted concentration of half-maximal effect.

Structure (SMILES) | Potency
Cc1oc2c(c1C(=O)N1CCOCC1)C(=O)c1ccccc1C2=O | 3.26 µM (active)
O=[N+]([O-])c1cn(-c2nc(-c3ccco3)cc(C(F)(F)F)n2)cn1 | 2.59 µM (active)
COc1ccc(-n2nc([N+](=O)[O-])c(=NCCc3ccc(C)cc3)n2O)cc1 | 4.1 µM (active)
Oc1cccc(-c2nnc(-c3cccc(O)c3)nn2)c1 | 1.16 µM (active)
Nc1nc2ccccc2n1/N=C/c1ccc([N+](=O)[O-])s1 | 0.41 µM (active)
CC(=O)NCCNC(=O)c1ccc(CSc2ccc(Cl)cc2)cc1 | inactive
O=C(Nc1ccc(S(=O)(=O)N2CCCC2)cc1)c1ccc([N+](=O)[O-])o1 | 1.16 µM (active)
c1csc(-c2ccc(N3CCOCC3)nn2)c1 | 3.65 µM (active)
CC1CCc2c(sc(NC(=O)Cn3cnc([N+](=O)[O-])n3)c2C(N)=O)C1 (stereo unspecified) | 18.3 µM (active)
O=[N+]([O-])c1cc(C(F)(F)F)ccc1Oc1cccnc1[N+](=O)[O-] | 4.1 µM (active)
CC(C)OC(=O)Nc1ccc2c(c1)N(C(=O)N1CCN(C)CC1)c1ccccc1CC2 | 4.1 µM (active)
CC(=O)CSc1ccc(-c2nc3cc(C)c(C)cc3[nH]2)cn1 | 2.05 µM (active)
CCn1c(C)cc(C(=O)COC(=O)c2ccccc2[N+](=O)[O-])c1C | 20.5 µM (active)
Cc1ccccc1NC(=O)c1ccc([N+](=O)[O-])o1 | 1.83 µM (active)
COc1ccc(CN(C(=O)CSc2nnc(-c3ccc(OC)c(OC)c3)o2)c2ccc(F)cc2)cc1 | 3.65 µM (active)
COc1ccc(C(=O)c2c3ccccc3[n+]([O-])n2CCCN)cc1 | 1.03 µM (active) and 3.26 µM (active)
Cc1cc(NC(=O)c2ccc3c(c2)OCCO3)no1 | 1.16 µM (active)
COc1ccc(OCC(=O)NNC(=O)C2CCN(c3ncnc4sc(C)c(C)c34)CC2)cc1 | inactive
O=C(CSc1ccsc1[N+](=O)[O-])NC1CCCC1 | 1.03 µM (active)
CC(=O)c1ccc(NC(=O)c2ccc([N+](=O)[O-])o2)cc1 | 0.818 µM (active)
Cc1ccc(CN=c2c([N+](=O)[O-])nn(-c3cccc(Cl)c3)n2O)cc1 | 18.3 µM (active)

Structure (SMILES) | Potency
O=[N+]([O-])c1cncc([N+](=O)[O-])c1Nc1ccccc1Cl | 5.16 µM (active)
O=c1c([N+](=O)[O-])cccn1Cc1ccccc1Cl | 4.1 µM (active)
CC(NC(=O)c1ccc([N+](=O)[O-])o1)C1CC2CCC1C2 (stereo unspecified) | 1.45 µM (active)
CCCc1nc2c(=O)n(C)c(=O)nc-2n(C)n1 | 0.326 µM (active)
COc1cc(Nc2ccc(C)cc2)c([N+](=O)[O-])nc1[N+](=O)[O-] | 1.45 µM (active)
CN1CCN(c2ccc(NC(=O)c3ccc([N+](=O)[O-])o3)cc2Cl)CC1 | 1.3 µM (active)
CC(=O)c1c(C)n([O-])c2cc(F)c(F)cc2[n+]1=O | 4.1 µM (active)
O=c1c([N+](=O)[O-])cccn1Cc1ccc(F)cc1Cl | 2.31 µM (active)
O=[N+]([O-])c1ccccc1S(=O)(=O)Oc1ccc(/C=N/n2cnnc2)cc1 | 0.516 µM (active)
CCn1nc(-c2ccc(C)cc2)nc2c(=O)n(C)c(=O)nc1-2 | 0.206 µM (active)
O=C(NN1C(=O)c2ccccc2NC1c1ccc([N+](=O)[O-])o1)c1ccccc1 (stereo unspecified) | 1.03 µM (active)
Cc1ncc([N+](=O)[O-])n1CCOC(=O)c1ccc(Cl)cc1Cl | 0.818 µM (active)
Cc1ccc(NC(=O)c2ccc([N+](=O)[O-])o2)c(C)c1 | 1.3 µM (active)
COc1cccc(CSc2nc3ccncc3[nH]2)c1 | 1.63 µM (active)
CN(Cc1ccccc1)C(=O)c1ccc(NC(=O)Cc2cccc(NC(=O)C3CCN(C(=O)C4CC4)CC3)c2)cc1 | inactive
Cc1cc(Nc2ccccc2)c2c([N+](=O)[O-])cc(C)c(C)c2n1 | 0.259 µM (active)
O=[N+]([O-])c1cncc([N+](=O)[O-])c1Nc1cccc(O)c1 | 3.26 µM (active)
CCn1c(CCNC(=O)c2ccc(F)cc2)nc2ccccc21 | inactive
O=C(O)c1cccc(NC(=S)NC(NC(=O)c2ccccc2[N+](=O)[O-])C(Cl)(Cl)Cl)c1 (stereo unspecified) | inactive
O=C(N=Nc1c(O)[nH]c2ccccc12)c1cccs1 | 3.65 µM (active)
CC(=O)Nc1ccc(NS(=O)(=O)c2ccc(C)cc2)c([N+](=O)[O-])c1 | 0.516 µM (active)

Structure (SMILES) | Potency
C[C@@H]1[C@H]2[C@@H](O[C@@H]3O[C@H](CO)[C@@H](O)[C@H](O)[C@H]3O)OC=C(C(=O)O)[C@H]2C[C@@H]1O | inactive
Cc1ccc(S(=O)(=O)/N=C(/Sc2ccccc2C(=O)O)c2ccccc2)cc1 | inactive
O=[N+]([O-])c1ncccc1Oc1nc(-c2cccnc2)nc2ccccc12 | 2.05 µM (active)
CC(=O)c1c(C)n([O-])c2ccc(C)cc2[n+]1=O | 0.41 µM (active)
NCCCn1c(C(=O)c2ccc(Cl)cc2)c2ccc([N+](=O)[O-])cc2[n+]1[O-] | 3.26 µM (active)
CC1CCCCC1NC(=O)COc1cccnc1[N+](=O)[O-] (stereo unspecified) | 2.31 µM (active)
O=[N+]([O-])c1ccc(/C=[N+](\[O-])[C@@H]2CCCC[C@@H]2/[N+]([O-])=C/c2ccc([N+](=O)[O-])o2)o1 | 0.65 µM (active)
CC(C)c1ccc(Nc2nnc(SCC(=O)Nc3ncc(S(=O)(=O)c4ccc([N+](=O)[O-])cc4)s3)s2)cc1 | 2.05 µM (active)
O=C(/C=C/c1ccc2c(c1)OCO2)Nc1cccnc1 | 4.6 µM (active)
N=C1C(c2ccccc2)=C(O)CN1c1cccc(S(=O)(=O)N2CCOCC2)c1 | inactive
O=C(N/N=C/c1ccc([N+](=O)[O-])o1)c1ccccc1-n1cccc1 | 1.16 µM (active)
CC(=O)NC(Cc1ccc(F)cc1)C(=O)NC1CCN(c2ncccc2[N+](=O)[O-])CC1 (stereo unspecified) | 1.83 µM (active)
Cc1ccc(-c2nc(-c3ccccc3)no2)c(Cl)c1 | 1.63 µM (active)
CC1CCN(c2ccc(NC(=O)c3ccc([N+](=O)[O-])o3)cc2)CC1 | 1.16 µM (active)
O=C(Nc1ncc([N+](=O)[O-])s1)c1ccccc1Br | 0.206 µM (active)
COc1ccc(CNC(=O)CN2C(=O)COc3ccc(S(=O)(=O)N4CCCCC4)cc32)cc1 | inactive
O=C(Nc1ccc(C(=O)O)cc1)/C(=C\C=C\c1ccccc1)NC(=O)c1ccccc1Cl | 6.5 µM (active)
Cc1ccc(CC(=O)Nc2ncc([N+](=O)[O-])s2)cc1 | 0.13 µM (active)
CC(C)(C)C(=O)N1CCN(c2ccc(NC(=O)c3ccc([N+](=O)[O-])o3)cc2)CC1 | 1.45 µM (active)
